Among all 1,300 compounds or so, about 1,000 (77%) were called active. Roughly 7% stayed inconclusive and do not appear here. So high a share suggests a set chosen from earlier hits. The list shows a part of the results. A number with no mark means an inactive call. Calls come from the whole dose curve; as a rule, active = well fitted inhibition curve with a large enough effect; inconclusive = small, poorly fitted or top-dose-only effect; inactive = no such curve, though single readings can be large or run the other way.
Assay: qHTS of small molecules that selectively kill Giardia lamblia: Hit Validation.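 Note: viability measured as ATP content by luminescence so killing lowers signal; trophozoites exposed to compounds for 48 h anaerobically at 37 °C; nearly all actives have a fitted effect of over 65% in size.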
Details: Giardia lamblia trophozoite viability, dose-response; series mostly up to 38.3 µM; activity change, negative = killing: at the top concentration
Procedure, shortened: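 Anaerobic 48 hrs incubation at 37 deg C of 100 trophozoites/well with test compounds; ATPLite 1-Step luminescence, 15-30 min RT, reports cellular ATP as viability.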
% is set by controls: 0 for no effect and ±100 for the full control effect; potency is the fitted concentration of half-maximal effect.

Structure (SMILES) | Potency | activity change, negative = killing [%]
Cc1ccc(CNC(=O)c2ccc([N+](=O)[O-])o2)cc1 | 1830 nM (active) | 
CC(C)Oc1cc(O)c2c(=O)c(-c3ccc(O)cc3)coc2c1 | 516 nM (active) | 
O=C(CSc1cccc[n+]1[O-])Nc1cc2c(cc1Cl)C(=O)c1ccccc1C2=O | 2900 nM (active) | 
CC1(C(=O)N/N=C/c2ccc([N+](=O)[O-])o2)CC1(Br)Br (stereo unspecified) | 650 nM (active) | 
Cc1cc(O)ccc1N1C(=O)c2cccc3cc([N+](=O)[O-])cc(c23)C1=O | 2900 nM (active) | 
COC(=O)c1ccc(Cn2cc(C(F)(F)F)cc([N+](=O)[O-])c2=O)cc1 | 4100 nM (active) | 
O=C(CNc1ccccc1)N/N=C/c1ccc([N+](=O)[O-])o1 | 1030 nM (active) | 
Cc1ccc(-c2c(C(=O)N/N=C/C3CC=CCC3)nnn2-c2nonc2N)cc1 (stereo unspecified) |  | -19.1
O=C(O)c1cc2ccccc2c(N=Nc2cccnc2)c1O | 2050 nM (active) | 
CN(C)c1ccc(C2NC(=O)c3ccccc3N2)cc1 (stereo unspecified) | 6500 nM (active) | 
O=C(N/N=C/c1ccc([N+](=O)[O-])o1)C1CCCC1 | 516 nM (active) | 
CCOC(=O)C1=C(C)NC(=O)NC1c1ccc([N+](=O)[O-])o1 (stereo unspecified) | 1160 nM (active) | 
COc1ccc(CC(=O)NCC(=O)Nc2ccccc2Br)cc1 |  | -17.5
COc1ccc(NC(=O)c2ccc([N+](=O)[O-])cc2[N+](=O)[O-])c(OC)c1 | 10300 nM (active) | 
O=C(c1ccc2c3n(nc2c1)-c1ccccc1CO3)N1CCCCC1 | 2310 nM (active) | 
O=C(N/N=C/c1ccc([N+](=O)[O-])s1)C(O)c1ccccc1 (stereo unspecified) | 2900 nM (active) | 
Cc1cc(C(=O)COc2cccnc2[N+](=O)[O-])c(C)n1-c1ccccc1F | 1160 nM (active) | 
O=C(/C=C/c1ccc([N+](=O)[O-])cc1)Nc1ncc([N+](=O)[O-])s1 | 650 nM (active) | 
[O-][n+]1c2ccccc2c2n1CCCN=C2c1ccc(Cl)cc1 | 1300 nM (active) | 
O=Nc1c2ccc[nH]c-2c2ccc([N+](=O)[O-])cc12 | 1030 nM (active) | 
O=[N+]([O-])c1nn(-c2ccc3c(c2)OCCO3)n(O)c1=NC1CCCCC1 | 3260 nM (active) | 
O=[N+]([O-])C(/C=C(\Cl)[N+](=O)[O-])=C(N1CCCCC1)N1CCCCC1 | 516 nM (active) | 
CC(C)OC(=O)Nc1ccc2c(c1)N(C(=O)N1CCN(C)CC1)c1ccccc1CC2 | 4100 nM (active) | 

Structure (SMILES) | Potency | activity change, negative = killing [%]
CN(C)c1ccc(/C=C/c2ccc3cc(N)ccc3n2)cc1 | 183 nM (active) | 
O=C1c2ccccc2C(=O)C1c1ccncc1 | 7290 nM (active) | 
COc1cc(C2CC(=O)Oc3cc(C)c(Cl)c(C)c32)cc(OC)c1OC (stereo unspecified) |  | -5.49
O=C(c1ccc([N+](=O)[O-])o1)N1CCCCCC1 | 3650 nM (active) | 
CCNc1nc(NCC)nc(N/N=C/c2ccc([N+](=O)[O-])o2)n1 | 2590 nM (active) | 
CCC1CCCCN1C(=O)c1ccc([N+](=O)[O-])o1 (stereo unspecified) | 1830 nM (active) | 
O=[N+]([O-])c1nn(-c2ccc3c(c2)OCCO3)n(O)c1=NC1CCN(Cc2ccccc2)CC1 | 460 nM (active) | 
O=C(O)C1CCCN1S(=O)(=O)c1ccc(Br)cc1 (stereo unspecified) |  | 1.98
CN1C(=O)/C(=C/c2ccc(O)c([N+](=O)[O-])c2)N(C)C1=S | 3260 nM (active) | 
Cc1nc2cc(NC(=O)c3ccc([N+](=O)[O-])s3)ccc2s1 | 650 nM (active) | 
COc1ccc2cc(-c3cc(C(=O)OCC(=O)Nc4c(C)n(C)n(-c5ccccc5)c4=O)c4ccccc4n3)ccc2c1 | 410 nM (active) | 
CCOC(=O)c1nc(C(=O)NCc2ccc(C)cc2)nc2ccccc12 | 7290 nM (active) | 
COc1ccc(N(CC(=O)N/N=C/c2cccc(OC)c2OC)S(=O)(=O)c2ccccc2)cc1 |  | -8.54
CN(C(=O)c1ccc(NC(=O)Cc2ccc(NC(=O)C3CCCN(S(=O)(=O)c4cccc([N+](=O)[O-])c4)C3)cc2)cc1)C1CCCC1 (stereo unspecified) |  | 1.44
O=C(O)c1cc(Cl)c(Cl)cc1C(=O)N1CCCC1 |  | -0.809
O=C(c1ccc([N+](=O)[O-])o1)N1CCOCC1 | 1830 nM (active) | 
CC1CCc2c(sc(NC(=O)Cn3cnc([N+](=O)[O-])n3)c2C(N)=O)C1 (stereo unspecified) | 18300 nM (active) | 
Cc1cc2ncn(/N=C/c3ccc([N+](=O)[O-])s3)c2cc1C | 1300 nM (active) | 
O=c1c(-c2cccc([N+](=O)[O-])c2)[n+]([O-])c2ccccc2n1O | 5160 nM (active) | 
O=C(Nc1ccc(N2CCCCC2)cc1)c1ccc([N+](=O)[O-])o1 | 3260 nM (active) | 
COc1ccc(NS(=O)(=O)c2ccc(C)cc2)c([N+](=O)[O-])c1 | 1830 nM (active) | 
CCCSc1nc2c(c(=O)n1CC)SC(C)C2 (stereo unspecified) |  | -12.4
CCN(C(=O)N(CC)c1ccccc1)c1ccccc1 |  | -33.4
